# Test results taken from PubChem BioAssay AID1117291 (Broad Institute, 2014).
# Potency and affinity values are given separately. Inconclusive results are not listed. Calls of active or inactive are those of the source.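 Rule for the calls: active = compound whose fitted half-maximal potency lies at or below double its highest tested dose in every test; inconclusive = tests disagree, or a flat partial loss, or a poor fit; inactive = every test inactive.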
# Assay: HepG2 cell cytotoxicity, dose response, cytotoxicity control, CellTiter-Glo luminescence, dry powder, set 20 (AID 1117291)
# Details: HepG2 viability, CellTiter-Glo ATP luminescence, 72 h; series mostly up to 26 µM; activity change, negative = cytotoxicity: at the top concentration
row,SMILES,"activity change, negative = cytotoxicity"
1,COc1ccc(C(=O)O)cc1S(=O)(=O)Nc1cc(C(F)(F)F)ccc1N1CCOCC1,-30.4% (inactive)
2,COc1ccc(C(=O)O)cc1S(=O)(=O)Nc1cc(C(F)(F)F)ccc1N(C)C,-10.8% (inactive)
3,COc1ccc(C(=O)Nc2cc(C(F)(F)F)ccc2N2CCCCC2)cc1S(=O)(=O)O,-13.2% (inactive)
4,CC(=O)N1CCN(C(=O)C2(NC(=O)NCCc3ccccc3)CCCCC2)CC1,-25% (inactive)
5,CC(=O)N1CCN(C(=O)C2(NC(=O)Nc3ccccc3C(F)(F)F)CCCCC2)CC1,-12.9% (inactive)
6,O=S(=O)(Nc1cc(C(F)(F)F)ccc1N1CCCCC1)c1ccccc1,-7% (inactive)
